Reference: PubChem BioAssay (Tox21)
Values without a mark were called inactive. Active and inactive are the calls of the source. Calls follow the shape of the dose curve; as a rule, active = well fitted curve in the direction sought with a large enough effect in the repeat runs; inconclusive = weak or mixed curves; inactive = flat fitted curve, though single readings scatter.

assay: qHTS assay to test for compound auto fluorescence at 590 nm (red) in HEK293 cell free culture (AID 720683); conditions: cell-free medium autofluorescence, Ex540/Em590 red; series mostly up to 46 µM; fluorescence, % of fluorescent control: at the top concentration
Summary of the method: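 Cell-free wells of DMEM with 10% FBS received compound, and intrinsic fluorescence was read at excitation/emission 540/590 nm. Values expressed as equivalence to Rose Bengal sodium.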
% is scaled to controls: 0 for no effect and ±100 for the full control effect.

| SMILES | fluorescence, % of fluorescent control | outcome |
| --- | --- | --- |
| CC(C)=CCN1CC[C@]2(C)c3cc(O)ccc3C[C@H]1[C@H]2C | 0.427% [at 91.3 µM] |  |
| CN[C@@]1(c2ccccc2Cl)CCCCC1=O | -0.261% |  |
| CCNC1(c2cccs2)CCCCC1=O (stereo not given) | 0.0629% [at 18.6 µM] |  |
| CNC(C)CC1CCCCC1 (stereo not given) | -0.091% |  |
| CCC1(c2ccccc2)C(=O)NC(=O)N(C)C1=O (stereo not given) | -0.0038% |  |
| COc1cc([C@@H]2c3cc4c(cc3[C@@H](O)[C@H]3COC(=O)[C@H]23)OCO4)cc(OC)c1O | 0.323% |  |
| CN1CC[C@@]23CCCC[C@@H]2[C@@H]1Cc1ccc(O)cc13 | 0.454% |  |
| CNC(C)Cc1ccccc1 (stereo not given) | -0.321% [at 91.3 µM] |  |
| CN[C@@H](C)Cc1ccccc1 | -0.462% [at 91.3 µM] |  |
| CCCCNC(C)(C)[P+](=O)O | 0.0416% |  |
| O=C1C[C@@H]2OCC=C3CN4CC[C@]56c7ccccc7N1[C@H]5[C@H]2[C@H]3C[C@H]46 (tested in a mixture with another compound) |  | inactive |
| O=c1ccc2cc(O[C@@H]3O[C@H](CO)[C@@H](O)[C@H](O)[C@H]3O)c(O)cc2o1 | -0.093% [at 18.6 µM] |  |
| C/C=C(\CC)C(=O)NC(N)=O | 0.161% |  |
| C[C@]12CCC(=O)C[C@@H]1CC[C@@H]1[C@@H]2CC[C@@]2(C)[C@H]1CC[C@]2(C)O | -0.486% |  |
| Cc1nnc2n1-c1ccc(Cl)cc1C(c1ccccc1)=NC2 | 0.0608% |  |
| N#CC(C#N)=Cc1cc(O)c(O)c(O)c1 | 0.119% |  |
| CCCSc1cc(OC)c(CCN)cc1OC | -0.304% [at 95.7 µM] |  |
| O=C(O)CCCO | -0.0747% [at 95.7 µM] |  |
| Oc1ccc2c3c1O[C@H]1[C@@H](O)C=C[C@H]4[C@H](C2)NCC[C@@]341 | 0.418% |  |
| O=P1(N(CCCl)CCCl)NC(OO)CCO1 (stereo not given) | 0.159% |  |

| SMILES | fluorescence, % of fluorescent control | outcome |
| --- | --- | --- |
| COC(=O)[C@H]1[C@@H](OC(=O)c2ccccc2)C[C@@H]2CC[C@H]1N2C | 0.296% [at 91.3 µM] |  |
| O=C1CN=C(c2ccccc2)c2cc(Cl)ccc2N1 | -0.0515% |  |
| C=C[C@H]1CN2CC[C@H]1C[C@H]2[C@H](OC(=O)OCC)c1ccnc2ccc(OC)cc12 | -0.491% |  |
| CCc1cc(OC)c(C[C@@H](C)N)cc1OC | 0.367% [at 95.7 µM] |  |
| CC(C)[C@H]1C(=O)N2CCC[C@H]2[C@]2(O)O[C@](NC(=O)[C@@H]3C[C@@H]4c5cccc6[nH]cc(c56)C[C@H]4N(C)C3)(C(C)C)C(=O)N12 | -0.544% |  |
| C[C@]12CC[C@H]3[C@@H](CCC4=C(Cl)C(=O)CC[C@@]43C)[C@@H]1CC[C@@H]2O | 0.228% |  |
| Clc1ccc(C(Cn2ccnc2)OCc2csc3c(Cl)cccc23)c(Cl)c1 (stereo not given) | -0.0818% [at 18.6 µM] |  |
| C[C@@H]1[C@@H]2Cc3ccc(O)cc3[C@@]1(C)CCN2CC1CC1 | -0.373% |  |
| C[C@@H]1[C@H]2Cc3ccc(O)cc3[C@]1(C)CCN2C | 0.125% [at 95.7 µM] |  |
| CC(C)C[C@H]1C(=O)N2CCC[C@H]2[C@]2(O)O[C@](NC(=O)[C@@H]3C[C@@H]4c5cccc6[nH]cc(c56)C[C@H]4N(C)C3)(C(C)C)C(=O)N12 | 0.132% |  |
| [H+].[H+].[Hg+2].[O-]B([O-])[O-].[c-]1ccccc1 | -0.39% |  |
| C=CCC1([C@@H](C)CCC)C(=O)NC(=O)NC1=O | -0.34% [at 91.3 µM] |  |
| c1ccc2c(c1)Sc1ccccc1N2C[C@@H]1CN2CCC1CC2 | 0.157% |  |
| C[C@@H](Cc1ccccc1)NCCC(c1ccccc1)c1ccccc1 | -0.924% [at 18.6 µM] |  |
| CC[C@H]1[C@@H]2C[C@H]3[C@@H]4N(C)c5ccccc5[C@]45C[C@@H](C2[C@H]5O)N3[C@@H]1O (stereo not given in full) | -0.293% [at 18.6 µM] |  |
| CC(N)Cc1ccc2c(c1)OCO2 (stereo not given) | 0.194% |  |
| CN1c2ccccc2C(NCCCCCCC(=O)O)c2ccc(Cl)cc2S1(=O)=O (stereo not given) | -0.409% |  |
| CN[C@]1(c2ccccc2Cl)CCCCC1=O | 0.73% |  |
| C[C@]12CC[C@@H]3c4ccc(OC(=O)N(CCCl)CCCl)cc4CC[C@H]3[C@@H]1CC[C@@H]2OP(=O)(O)O |  | inactive |
| CC(=O)[C@@]1(O)CC[C@H]2[C@@H]3CCC4=CC(=O)CC[C@]4(C)C3(F)[C@@H](O)C[C@@]21C (stereo not given in full) | 0.099% |  |
